# Results published in paper PMC5540273 (PLoS ONE, 2017).
# Where two headings read alike, the source gives them in different places.
# How the values were obtained:
# DAPK2 = conditions: concentration: 1 μM, replicates: in singlicate; n = 1
# DAPK3 = conditions: concentration: 1 μM, replicates: in singlicate; n = 1
# DCAMKL1 = system: T1, DCAMKL1; conditions: concentration: 1 μM, replicates: in singlicate; n = 1
# T1 construct: gene DCLK1
# DCAMKL2 = system: T2, DCAMKL2; conditions: concentration: 1 μM, replicates: in singlicate; n = 1
# T2 construct: gene DCLK2
# DCAMKL3 = system: T3, DCAMKL3; conditions: concentration: 1 μM, replicates: in singlicate; n = 1
# T3 construct: gene DCLK3
# DDR1 = conditions: concentration: 1 μM, replicates: in singlicate; n = 1
# DDR2 = conditions: concentration: 1 μM, replicates: in singlicate; n = 1
# DLK = system: T4, DLK; conditions: concentration: 1 μM, replicates: in singlicate; n = 1
# T4 construct: gene MAP3K12
# DMPK2 = system: T5, DMPK2; conditions: concentration: 1 μM, replicates: in singlicate; n = 1
# T5 construct: gene CDC42BPG
# DMPK = conditions: concentration: 1 μM, replicates: in singlicate; n = 1
# DRAK1 = system: T6, DRAK1; conditions: n = 1
# T6 construct: gene STK17A
# DRAK2 = system: T7, DRAK2; conditions: n = 1
# T7 construct: gene STK17B
# DYRK1A = conditions: concentration: 1 μM, replicates: in singlicate; n = 1
# DYRK1B = conditions: concentration: 1 μM, replicates: in singlicate; n = 1
# DYRK2 = conditions: concentration: 1 μM, replicates: in singlicate; n = 1
# EGFR = conditions: concentration: 1 μM, replicates: in singlicate; n = 1
# EIF2AK1 = conditions: concentration: 1 μM, replicates: in singlicate; n = 1
# EPHA1 = conditions: concentration: 1 μM, replicates: in singlicate; n = 1
# EPHA2 = conditions: concentration: 1 μM, replicates: in singlicate; n = 1
# EPHA3 = conditions: concentration: 1 μM, replicates: in singlicate; n = 1
# [1] = concentration: 1 μM, replicates: in singlicate
# 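Also: KINOMEscan kinase panel screen.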
compound,measurement,setting,value
Fc1cccc(COc2nnc(-c3ccc4c(c3)CCO4)o2)c1,%Inh,DAPK2,0%
same,%Inh,DAPK3,0%
same,%Inh,DCAMKL1,9%
same,%Inh,DCAMKL2,0%
same,%Inh,DCAMKL3,0%
same,%Inh,DDR1,0%
same,%Inh,DDR2,12%
same,%Inh,DLK,0%
same,%Inh,DMPK2,0%
same,%Inh,DMPK,0%
same,%Inh,DRAK1; [1],6%
same,%Inh,DRAK2; [1],33%
same,%Inh,DYRK1A,44%
same,%Inh,DYRK1B,65%
same,%Inh,DYRK2,3%
same,%Inh,EGFR,6%
same,%Inh,EIF2AK1,0%
same,%Inh,EPHA1,0%
same,%Inh,EPHA2,0%
same,%Inh,EPHA3,0%
O=C(O)COc1ncnc2cc(-c3ccc4[nH]ncc4c3)sc12,%Inh,DAPK2,0%
same,%Inh,DAPK3,5%
same,%Inh,DCAMKL1,0%
same,%Inh,DCAMKL2,2%
same,%Inh,DCAMKL3,8%
same,%Inh,DDR1,0%
same,%Inh,DDR2,7%
same,%Inh,DLK,34%
same,%Inh,DMPK2,3%
same,%Inh,DMPK,13%
same,%Inh,DRAK1; 1 µM,83%
same,%Inh,DRAK2; 1 µM,99.3%
same,%Inh,DYRK1A,67%
same,%Inh,DYRK1B,41%
same,%Inh,DYRK2,66%
same,%Inh,EGFR,0%
same,%Inh,EIF2AK1,0%
same,%Inh,EPHA1,15%
same,%Inh,EPHA2,10%
same,%Inh,EPHA3,10%
Cc1cc(NCC(c2ccccc2)c2ccccc2)nc(NCc2ccc(C(F)(F)F)cc2)n1 [GW497681],%Inh,DAPK2,0%
same,%Inh,DAPK3,0%
same,%Inh,DCAMKL1,0%
same,%Inh,DCAMKL2,11%
same,%Inh,DCAMKL3,0%
same,%Inh,DDR1,0%
same,%Inh,DDR2,20%
same,%Inh,DLK,39%
same,%Inh,DMPK2,1%
same,%Inh,DMPK,0%
same,%Inh,DRAK1; [1],0%
same,%Inh,DRAK2; [1],0%
same,%Inh,DYRK1A,0%
same,%Inh,DYRK1B,0%
same,%Inh,DYRK2,3%
same,%Inh,EGFR,10%
same,%Inh,EIF2AK1,0%
same,%Inh,EPHA1,0%
same,%Inh,EPHA2,3%
same,%Inh,EPHA3,0%
Nc1ncnc2[nH]c(-c3ccccc3)nc12 [AH5015],%Inh,DAPK2,0%
same,%Inh,DAPK3,27%
same,%Inh,DCAMKL1,11%
same,%Inh,DCAMKL2,0%
same,%Inh,DCAMKL3,13%
same,%Inh,DDR1,0%
same,%Inh,DDR2,13%
same,%Inh,DLK,21%
same,%Inh,DMPK2,0%
same,%Inh,DMPK,0%
same,%Inh,DRAK1; [1],5%
same,%Inh,DRAK2; [1],0%
same,%Inh,DYRK1A,46%
same,%Inh,DYRK1B,15%
same,%Inh,DYRK2,68%
same,%Inh,EGFR,25%
same,%Inh,EIF2AK1,100%
same,%Inh,EPHA1,16%
same,%Inh,EPHA2,23%
same,%Inh,EPHA3,0%
CN(C)CCN(C)C(=O)c1cc(-c2ccncc2)c(-c2ccc(Cl)c(O)c2)o1.Cl.Cl [SB-710397],%Inh,DAPK2,0%
same,%Inh,DAPK3,33%
same,%Inh,DCAMKL1,56%
same,%Inh,DCAMKL2,9%
same,%Inh,DCAMKL3,0%
same,%Inh,DDR1,34%
same,%Inh,DDR2,38%
same,%Inh,DLK,34%
same,%Inh,DMPK2,47%
same,%Inh,DMPK,0%
same,%Inh,DRAK1; [1],23%
same,%Inh,DRAK2; [1],0%
same,%Inh,DYRK1A,9%
same,%Inh,DYRK1B,0%
same,%Inh,DYRK2,0%
same,%Inh,EGFR,30%
same,%Inh,EIF2AK1,0%
same,%Inh,EPHA1,45%
same,%Inh,EPHA2,5%
same,%Inh,EPHA3,0%
Fc1cc(Cl)ccc1Nc1ccnc2cc(-c3ccc(CN4CCCCC4)o3)ccc12 [GW560116],%Inh,DAPK2,0%
same,%Inh,DAPK3,25%
same,%Inh,DCAMKL1,0%
same,%Inh,DCAMKL2,14%
same,%Inh,DCAMKL3,0%
same,%Inh,DDR1,27%
same,%Inh,DDR2,36%
same,%Inh,DLK,36%
same,%Inh,DMPK2,0%
same,%Inh,DMPK,0%
same,%Inh,DRAK1; [1],33%
same,%Inh,DRAK2; [1],0%
same,%Inh,DYRK1A,0%
same,%Inh,DYRK1B,0%
same,%Inh,DYRK2,9%
same,%Inh,EGFR,27%
same,%Inh,EIF2AK1,0%
same,%Inh,EPHA1,43%
same,%Inh,EPHA2,6%
same,%Inh,EPHA3,33%
COC(=O)c1c(-c2ccccc2)c2cc(C(=O)O)ccc2c(=O)n1Cc1ccccc1,%Inh,DAPK2,0%
same,%Inh,DAPK3,0%
same,%Inh,DCAMKL1,5%
same,%Inh,DCAMKL2,4%
same,%Inh,DCAMKL3,26%
same,%Inh,DDR1,92.6%
same,%Inh,DDR2,63%
same,%Inh,DLK,0%
same,%Inh,DMPK2,0%
same,%Inh,DMPK,12%
same,%Inh,DRAK1; [1],0%
same,%Inh,DRAK2; [1],0%
same,%Inh,DYRK1A,7%
same,%Inh,DYRK1B,32%
same,%Inh,DYRK2,0%
same,%Inh,EGFR,0%
same,%Inh,EIF2AK1,0%
same,%Inh,EPHA1,0%
same,%Inh,EPHA2,3%
same,%Inh,EPHA3,15%
O=C(Nc1n[nH]c2nc(-c3nccs3)c(Br)cc12)C1CC1 [SB-742251],%Inh,DAPK2,0%
same,%Inh,DAPK3,6%
same,%Inh,DCAMKL1,4%
same,%Inh,DCAMKL2,0%
same,%Inh,DCAMKL3,0%
same,%Inh,DDR1,0%
same,%Inh,DDR2,26%
same,%Inh,DLK,34%
same,%Inh,DMPK2,0%
same,%Inh,DMPK,0%
same,%Inh,DRAK1; [1],0%
same,%Inh,DRAK2; [1],0%
same,%Inh,DYRK1A,30%
same,%Inh,DYRK1B,0%
same,%Inh,DYRK2,36%
same,%Inh,EGFR,0%
same,%Inh,EIF2AK1,1%
same,%Inh,EPHA1,0%
same,%Inh,EPHA2,0%
same,%Inh,EPHA3,0%
O=C(Nc1ccc2c(c1)OCO2)NC1CCN(c2ccnc(Nc3ccc(F)cc3)n2)C1 (stereo not drawn) [GSK1379724],%Inh,DAPK2,0%
same,%Inh,DAPK3,0%
same,%Inh,DCAMKL1,0%
same,%Inh,DCAMKL2,7%
same,%Inh,DCAMKL3,32%
same,%Inh,DDR1,0%
same,%Inh,DDR2,52%
same,%Inh,DLK,24%
same,%Inh,DMPK2,9%
same,%Inh,DMPK,0%
same,%Inh,DRAK1; [1],0%
same,%Inh,DRAK2; [1],0%
same,%Inh,DYRK1A,27%
same,%Inh,DYRK1B,0%
same,%Inh,DYRK2,3%
same,%Inh,EGFR,0%
same,%Inh,EIF2AK1,0%
same,%Inh,EPHA1,18%
same,%Inh,EPHA2,16%
same,%Inh,EPHA3,0%
O=C1NC(=O)C(N2CCc3ccccc32)=C1c1ccccc1Cl [SB-373598],%Inh,DAPK2,23%
same,%Inh,DAPK3,4%
same,%Inh,DCAMKL1,10%
same,%Inh,DCAMKL2,0%
same,%Inh,DCAMKL3,11%
same,%Inh,DDR1,12%
same,%Inh,DDR2,14%
same,%Inh,DLK,0%
same,%Inh,DMPK2,12%
same,%Inh,DMPK,26%
same,%Inh,DRAK1; [1],0%
same,%Inh,DRAK2; [1],0%
same,%Inh,DYRK1A,18%
same,%Inh,DYRK1B,0%
same,%Inh,DYRK2,6%
same,%Inh,EGFR,25%
same,%Inh,EIF2AK1,0%
same,%Inh,EPHA1,10%
same,%Inh,EPHA2,27%
same,%Inh,EPHA3,12%
COc1ccc(C2=C(Nc3cccc(C(=O)O)c3)C(=O)NC2=O)cc1 [SB-390765],%Inh,DAPK2,5%
same,%Inh,DAPK3,0%
same,%Inh,DCAMKL1,32%
same,%Inh,DCAMKL2,0%
same,%Inh,DCAMKL3,0%
same,%Inh,DDR1,0%
same,%Inh,DDR2,19%
same,%Inh,DLK,0%
same,%Inh,DMPK2,12%
same,%Inh,DMPK,4%
same,%Inh,DRAK1; [1],19%
same,%Inh,DRAK2; [1],7%
same,%Inh,DYRK1A,9%
same,%Inh,DYRK1B,0%
same,%Inh,DYRK2,20%
same,%Inh,EGFR,0%
same,%Inh,EIF2AK1,11%
same,%Inh,EPHA1,7%
same,%Inh,EPHA2,9%
same,%Inh,EPHA3,11%
Cc1cccc(-c2nc(C)cc(Nc3ccncc3)n2)n1 [GSK257997],%Inh,DAPK2,2%
same,%Inh,DAPK3,14%
same,%Inh,DCAMKL1,11%
same,%Inh,DCAMKL2,3%
same,%Inh,DCAMKL3,13%
same,%Inh,DDR1,0%
same,%Inh,DDR2,1%
same,%Inh,DLK,0%
same,%Inh,DMPK2,89%
same,%Inh,DMPK,0%
same,%Inh,DRAK1; [1],12%
same,%Inh,DRAK2; [1],0%
same,%Inh,DYRK1A,6%
same,%Inh,DYRK1B,13%
same,%Inh,DYRK2,14%
same,%Inh,EGFR,30%
same,%Inh,EIF2AK1,0%
same,%Inh,EPHA1,0%
same,%Inh,EPHA2,9%
same,%Inh,EPHA3,0%
COc1cccc(NC(=O)NC2CCN(c3ccnc(Nc4ccc(F)cc4)n3)C2)c1 (stereo not drawn) [GSK1379721],%Inh,DAPK2,0%
same,%Inh,DAPK3,2%
same,%Inh,DCAMKL1,11%
same,%Inh,DCAMKL2,2%
same,%Inh,DCAMKL3,0%
same,%Inh,DDR1,17%
same,%Inh,DDR2,38%
same,%Inh,DLK,0%
same,%Inh,DMPK2,13%
same,%Inh,DMPK,0%
same,%Inh,DRAK1; [1],0%
same,%Inh,DRAK2; [1],0%
same,%Inh,DYRK1A,0%
same,%Inh,DYRK1B,30%
same,%Inh,DYRK2,26%
same,%Inh,EGFR,17%
same,%Inh,EIF2AK1,0%
same,%Inh,EPHA1,12%
same,%Inh,EPHA2,0%
same,%Inh,EPHA3,0%
Cc1cc(N2Cc3ccccc3C2)nc(Nc2ccc(S(=O)(=O)N3CCOCC3)cc2)n1.Cl [GSK1669917],%Inh,DAPK2,5%
same,%Inh,DAPK3,100%
same,%Inh,DCAMKL1,21%
same,%Inh,DCAMKL2,0%
same,%Inh,DCAMKL3,0%
same,%Inh,DDR1,0%
same,%Inh,DDR2,9%
same,%Inh,DLK,2%
same,%Inh,DMPK2,1%
same,%Inh,DMPK,0%
same,%Inh,DRAK1; [1],17%
same,%Inh,DRAK2; [1],0%
same,%Inh,DYRK1A,11%
same,%Inh,DYRK1B,19%
same,%Inh,DYRK2,0%
same,%Inh,EGFR,23%
same,%Inh,EIF2AK1,0%
same,%Inh,EPHA1,0%
same,%Inh,EPHA2,19%
same,%Inh,EPHA3,0%
Cc1cccc(-c2nc(-c3ccc(S(C)(=O)=O)cc3)sc2-c2ccnc(NCCc3ccccc3)c2)c1,%Inh,DAPK2,15%
same,%Inh,DAPK3,0%
same,%Inh,DCAMKL1,5%
same,%Inh,DCAMKL2,0%
same,%Inh,DCAMKL3,8%
same,%Inh,DDR1,98.1%
same,%Inh,DDR2,79%
same,%Inh,DLK,0%
same,%Inh,DMPK2,10%
same,%Inh,DMPK,16%
same,%Inh,DRAK1; [1],0%
same,%Inh,DRAK2; [1],10%
same,%Inh,DYRK1A,0%
same,%Inh,DYRK1B,51%
same,%Inh,DYRK2,0%
same,%Inh,EGFR,0%
same,%Inh,EIF2AK1,1%
same,%Inh,EPHA1,0%
same,%Inh,EPHA2,0%
same,%Inh,EPHA3,9%
